Data from PubChem BioAssay AID743356 (Broad Institute, 2014).
A number with no mark means an inactive call.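 How the source made its calls: active means compounds that cut cell viability with a fitted half-maximal dose no more than twice the top valid dose; inconclusive means flat curve inhibiting 30 to 70%, or a poor fit; inactive means the rest, including any rise in viability.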

Assay: A549 cell cytotoxicity, dose response, cytotoxicity control, luminescence, dry powder, set 10 (AID 743356)
Details: CellTiter-Glo ATP luminescence, 72 h; at 26 µM unless noted

SMILES: CC(=O)c1ccc(N2CCN(C(=O)c3ccc4c(c3)OCO4)[C@H](C)C2)cc1
- max inhibition of viability %, active compounds read high: 9.13% [at 12 µM]

SMILES: COc1ccccc1NC(=O)N1CC[C@@H]2[C@@H](CO)N(C)c3ccc(-c4cccc(F)c4)cc3[C@@H]21
- max inhibition of viability %, active compounds read high: -10.1% [at 23.5 µM]

SMILES: CN1c2ccc(-c3ccc(F)cc3)cc2[C@H]2[C@H](CCN2C(=O)Cc2ccccn2)[C@H]1CO
- max inhibition of viability %, active compounds read high: -16.3%

SMILES: COC(=O)c1ccc(N2CCN(C(=O)c3ccc4c(c3)OCO4)CC2)cc1
- max inhibition of viability %, active compounds read high: 15.6% [at 0.1 µM]

SMILES: CN1c2ccc(-c3cccc(F)c3)cc2[C@H]2[C@H](CCN2C(=O)CCCCCCN)[C@H]1CO
- max inhibition of viability %, active compounds read high: 15.1% [at 0.0004 µM]

SMILES: CC(=O)c1ccc(N2CCN(C(=O)c3ccccc3F)CC2)cc1
- max inhibition of viability %, active compounds read high: 10.7% [at 0.012 µM]
